Laboratory results taken from PubChem BioAssay (NCATS).
Inconclusive results are not listed. The source made the active and inactive calls. Calls follow the shape of the dose curve; as a rule, active = well fitted curve in the direction sought with a large enough effect; inconclusive = small, poorly fitted or top-dose-only effect, or another doubt; inactive = no such curve, though single readings can be large; an effect the other way counts as inactive or inconclusive.

biological target: Tyrosine-protein phosphatase non-receptor type substrate 1 (Homo sapiens) + Leukocyte surface antigen CD47 (Homo sapiens) (UniProt P78324+Q08722); assay: CD47-SIRPalpha protein protein interaction - Alpha assay qHTS validation (AID 1347059); settings: AlphaScreen CD47-His/biotin-SIRPalpha binding, LOPAC; series mostly up to 38.3 µM; activity change, negative = inhibition: at the top concentration;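 also: bead proximity luminescence from CD47 binding SIRPalpha after compound preincubation with SIRPalpha; % is scaled to controls: 0 for no effect and ±100 for the full control effect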
Sequence (P78324 whole entry, looked up, the tested form may be a part): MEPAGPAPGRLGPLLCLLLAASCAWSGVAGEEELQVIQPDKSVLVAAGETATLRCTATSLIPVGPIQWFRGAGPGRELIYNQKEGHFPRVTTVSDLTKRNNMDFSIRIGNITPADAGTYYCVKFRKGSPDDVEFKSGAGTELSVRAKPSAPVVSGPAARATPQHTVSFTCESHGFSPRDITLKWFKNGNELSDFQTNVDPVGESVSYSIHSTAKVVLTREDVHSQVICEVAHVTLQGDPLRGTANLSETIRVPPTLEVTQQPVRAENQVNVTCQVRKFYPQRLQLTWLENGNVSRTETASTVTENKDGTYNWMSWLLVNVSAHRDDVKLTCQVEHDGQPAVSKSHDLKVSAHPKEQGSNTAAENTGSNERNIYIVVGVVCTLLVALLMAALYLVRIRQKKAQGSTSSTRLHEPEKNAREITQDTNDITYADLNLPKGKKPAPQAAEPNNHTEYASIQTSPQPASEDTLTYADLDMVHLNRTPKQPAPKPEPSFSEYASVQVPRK
Sequence (Q08722 whole entry, looked up, the tested form may be a part): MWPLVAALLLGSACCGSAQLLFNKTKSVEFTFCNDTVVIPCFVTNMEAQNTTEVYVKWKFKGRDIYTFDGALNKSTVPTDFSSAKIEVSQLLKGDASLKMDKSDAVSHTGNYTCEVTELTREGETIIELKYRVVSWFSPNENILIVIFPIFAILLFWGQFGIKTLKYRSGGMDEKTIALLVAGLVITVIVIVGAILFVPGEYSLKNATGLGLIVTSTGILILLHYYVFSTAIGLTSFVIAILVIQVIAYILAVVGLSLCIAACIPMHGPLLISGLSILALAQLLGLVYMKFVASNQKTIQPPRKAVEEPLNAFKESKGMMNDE
In short: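 In PBS (pH 7.4) with 0.05% IGEPAL CA-630, compound is preincubated with biotin-Avi-SIRPalpha ectodomain before His-CD47 ectodomain and affinity beads are added. Light-protected room-temperature incubations; AlphaScreen readout.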

SMILES	activity change, negative = inhibition
O=C(c1cc(O)c(O)c([N+](=O)[O-])c1)c1ccccc1F	5.61% (inactive)
O=C(Nc1ccccc1)c1cc([N+](=O)[O-])ccc1Cl	0.0915% (inactive)
CC(=O)/C=C1\C(=O)N(C)c2ccccc21	-4.64% (inactive)
O=[N+]([O-])c1ccc2c(c1)S(=O)(=O)C=C2	2.12% (inactive)
COc1ccc(/C=C/C(=O)Nc2ccccc2C(=O)O)cc1OC	-2.87% (inactive)
N#C/C(=C\c1ccc(-c2cc(Cl)ccc2Cl)o1)C(=O)Nc1cccc2ncccc12	-10.5% (inactive)
Nc1nc(SCc2ccc([N+](=O)[O-])cc2)c2ncn([C@@H]3O[C@H](CO)[C@@H](O)[C@H]3O)c2n1	2.05% (inactive)
CN1CCc2cccc3c2C1Cc1ccc(O)c(O)c1-3 (stereo not drawn)	-16.1% (inactive)
COC1=C(OC)C(=O)c2ccccc2C1=O	-3.08% (inactive)

biological target: Parathyroid hormone/parathyroid hormone-related peptide receptor (Homo sapiens) (UniProt Q03431); assay: qHTS for PTHR1 Agonists: Optimization Screen against the NCGC LOPAC library (AID 1347079); settings: HEK293 GP2 PTHR1 GloSensor cAMP luminescence, 1 h; series mostly up to 57.1 µM; activation: at the top concentration;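 also: GloSensor cAMP luminescence in HEK-293 GP2 cells expressing human PTHR1 with IBMX; 0% is about no effect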
Sequence (Q03431 whole entry, looked up): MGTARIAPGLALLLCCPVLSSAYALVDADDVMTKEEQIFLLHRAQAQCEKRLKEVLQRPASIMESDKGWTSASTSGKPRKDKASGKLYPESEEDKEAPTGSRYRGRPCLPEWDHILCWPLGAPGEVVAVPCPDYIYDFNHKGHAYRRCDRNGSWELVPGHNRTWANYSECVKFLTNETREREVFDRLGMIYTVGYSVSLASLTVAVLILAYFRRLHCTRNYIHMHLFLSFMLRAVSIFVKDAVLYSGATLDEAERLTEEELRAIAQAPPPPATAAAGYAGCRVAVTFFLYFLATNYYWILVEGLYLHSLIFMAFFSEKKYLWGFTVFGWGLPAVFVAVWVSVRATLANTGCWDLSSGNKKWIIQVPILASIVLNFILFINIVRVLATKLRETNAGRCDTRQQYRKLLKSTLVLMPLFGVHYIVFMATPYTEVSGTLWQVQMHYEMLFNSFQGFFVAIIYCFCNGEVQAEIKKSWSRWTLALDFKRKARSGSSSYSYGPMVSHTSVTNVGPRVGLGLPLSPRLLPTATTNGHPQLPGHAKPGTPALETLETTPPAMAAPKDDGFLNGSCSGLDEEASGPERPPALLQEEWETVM
In short: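 Signal increase flags agonism. GP2 cells, derived from HEK-293, express human PTHR1 and a GloSensor cAMP construct.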

SMILES	activation
Cn1c(=O)c2[nH]c(-c3ccccc3)nc2n(C)c1=O	-20.4% (inactive)
N[C@@H](CC(=O)O)C(=O)O	-33.1% (inactive)
O=C(c1cc(O)c(O)c([N+](=O)[O-])c1)c1ccccc1F	30.2% (inactive)
O=C(Nc1ccccc1)c1cc([N+](=O)[O-])ccc1Cl	-31% (inactive)
CC(=O)/C=C1\C(=O)N(C)c2ccccc21	-29.1% (inactive)
O=C(Nc1cccc(C(=O)Nc2ccc(S(=O)(=O)O)c3cc(S(=O)(=O)O)cc(S(=O)(=O)O)c23)c1)Nc1cccc(C(=O)Nc2ccc(S(=O)(=O)O)c3cc(S(=O)(=O)O)cc(S(=O)(=O)O)c23)c1	34.5% (inactive)
O=[N+]([O-])c1ccc2c(c1)S(=O)(=O)C=C2	-16% (inactive)
Cc1ccc(O)c(N=Nc2ccccc2)n1	-27.6% (inactive)
COc1ccc(/C=C/C(=O)Nc2ccccc2C(=O)O)cc1OC	-25.9% (inactive)
CCCCCCCCCCCCCCCCCCNC(=O)OCC(COP(=O)([O-])OCC[n+]1ccsc1)OC (stereo not drawn)	4.14% (inactive)
COc1cc(OC)c(/C=C2/C(=O)Nc3ccccc32)c(OC)c1	-39.2% (inactive)
NCCNC(=O)c1ncsc1-c1cccc(F)c1	-12.7% (inactive)
CCNC(=O)[C@H]1O[C@@H](n2cnc3c(N)nc(NCCc4ccc(CCC(=O)O)cc4)nc32)[C@H](O)[C@@H]1O	47.8% (inactive)
Oc1ccccc1O	3.49% (inactive)
CN(C)c1ccc(/C=C2\C(=O)Nc3ccccc32)cc1	13.6% (inactive)
CN1C2CC(OC(=O)[C@H](CO)c3ccccc3)CC1C1OC12 (stereo partly drawn)	-9.11% (inactive)
N#C/C(=C\c1ccc(-c2cc(Cl)ccc2Cl)o1)C(=O)Nc1cccc2ncccc12	-16.8% (inactive)
O=C(O)[C@@H]1C[C@@H](C(=O)O)N1	4.19% (inactive)
COc1ccccc1N1CCN(CCN(C(=O)c2ccc(I)cc2)c2ccccn2)CC1	19.4% (inactive)
Nc1ncnc2c1c(I)cn2[C@@H]1C[C@H](N)[C@@H](O)[C@H]1O	5.71% (inactive)

SMILES	activation
N.N.N.N.N.N.N.N.N.N.N.N.N.N.O.O.[Ru+4].[Ru+5].[Ru+5]	9.77% (inactive)
C=CC(=O)c1ccc(CCCCCC)cc1	-36.3% (inactive)
Nc1nc(SCc2ccc([N+](=O)[O-])cc2)c2ncn([C@@H]3O[C@H](CO)[C@@H](O)[C@H]3O)c2n1	20.1% (inactive)
C[N+](C)(CCCCCC[N+](C)(C)CCCN1C(=O)c2cccc3cccc(c23)C1=O)CCCN1C(=O)c2cccc3cccc(c23)C1=O	7.98% (inactive)
CN(C)CCCO[C@@H]1[C@H]2OC(C)(C)O[C@H]2O[C@@H]1[C@H](O)CO	9.68% (inactive)
C#CCN1C(C)=C(C(=O)OC)C(c2cccc([N+](=O)[O-])c2)C(C(=O)OCC)=C1C (stereo not drawn)	2.44% (inactive)
CCCCN1CCC(n2c(=O)[nH]c3ccccc32)CC1	-4.14% (inactive)
O=c1[nH]c2cc(Cl)c(Cl)cc2[nH]c1=O	0.872% (inactive)
CN1CCc2cccc3c2C1Cc1ccc(O)c(O)c1-3 (stereo not drawn)	-51.9% (inactive)
CCCCCC(O)c1cccc(OCc2ccc3ccccc3n2)c1 (stereo not drawn)	56.7% (inactive)
C#C[C@]1(O)CC[C@H]2[C@@H]3CCC4=Cc5oncc5CC4(C)[C@H]3CCC21C (stereo partly drawn)	-32.6% (inactive)
COC1=C(OC)C(=O)c2ccccc2C1=O	-3.53% (inactive)
CC(COc1ccc(/C=C/c2ccccc2)cc1)[N+](C)(C)C (stereo not drawn)	16% (inactive)
COc1ccccc1N1CCN(CCCCNS(=O)(=O)c2cccc3c(N(C)C)cccc23)CC1	39.1% (inactive)
N#C/C(=C\c1ccc(O)c(O)c1)C(=O)NCCCc1ccccc1	40.3% (inactive)
CO/S(=N\S(=O)(=O)c1ccc(Cl)cc1)c1ccc([N+](=O)[O-])cc1 (stereo not drawn)	-19.7% (inactive)
C[N+](C)(C)CC(=O)[O-]	-0.218% (inactive)
OCC1O[C@H]([S-])[C@H](O)[C@@H](O)[C@@H]1O.[Au+] (stereo partly drawn)	-21.8% (inactive)
N.N.O=C(O)C1(C(=O)O)CCC1.[Pt]	0.48% (inactive)
